Many of the other results were omitted from the sample, so hits are more common in it than they were.
ALR H2O2 inh: human ALR oxidase inhibition via reduced H2O2. P55789. inhibition, % (concentration not given with the values). hit rate 3.8% among 290,000. purified ALR, DTT oxidation, H2O2 HRP-luminol luminescence. AID 485317;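 active = mean replicate inhibition above about 79%, with every replicate also reaching it, limit read from the data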
GC-B act: GC-B (human) receptor activation. P20594. HEK293-GC-B cells, CNP EC30, cGMP TR-FRET; 0% at EC30 CNP, 100% saturating CNP. activation, % at 10 µM. hit rate 0.11% among 370,000;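 active = activation at 10 µM reaching about 35% in either raw or pattern-adjusted values, limit read from the data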
GC-A act: GC-A (human) enzyme activation; P16066; HEK293 GC-A cells, cGMP TR-FRET, EC30 ANP; 0% at EC30 ANP, 100% saturating ANP; activation, % at 10 µM; hit rate 0.14% among 370,000; AID 1671463; in the data active = activation above about 40%
HDAC3 inhib: inhibitors of human histone deacetylase 3. O15379. recombinant HDAC3, fluorogenic peptide/trypsin coupled, fluorescence. inhibition, % at 8.3 µM. hit rate 0.15% among 320,000. AID 2718; in the data active = inhibition above about 26%, passing the limit was not always enough
Of the large screens only hits and unclear results are named; the others gave an inactive call.

COCCn1c(SCC(=O)c2cc(C)n(C)c2C)nc2ccccc2c1=O	ALR H2O2 inh 98.8
Cc1ccc(NC(=S)NNc2ccc([N+](=O)[O-])cc2S(=O)(=O)Nc2ccccc2C(=O)O)cc1C	none (no result: ALR H2O2 inh)
Cc1ccc(NC(=O)CSc2ncc3ccccn23)cc1C	ALR H2O2 inh 99
COc1cccc(N=c2oc3cc(O)ccc3cc2C(=O)NCC2CCCO2)c1 (stereo not given)	none
C[C@@H]1O[C@@H](n2c3ccc(Cl)cc3c3ccc4c5cc(Cl)ccc5[nH]c4c32)[C@H](O)[C@H](O)[C@H]1O	none (no result: ALR H2O2 inh, HDAC3 inhib)
O=c1cc(O)nc(SCc2ccccc2)n1-c1ccc(Cl)cc1	ALR H2O2 inh 98
C/C(N)=C(/C#N)C(=O)COC(=O)c1cc2c(s1)CCC(C)C2 (stereo not given)	ALR H2O2 inh 96.2
C=CCn1c(CSc2nc3ccccc3s2)nnc1SCC(=O)NCc1ccccc1	none
CCOC(=O)CSc1nc(=O)n2cc(C)ccc2n1	none
COc1cc(OC)cc(C2=Cc3ccc(OC)cc3C(CC(C)=O)N2c2ccc(C#CCCO)cc2)c1 (stereo not given)	none (no result: ALR H2O2 inh, HDAC3 inhib)
O=C(Nc1cccc(C(=O)N2CCCCC2)c1)c1ccccc1Br	none
O=C(CSc1nc2ccccc2o1)N/N=C/c1ccc(O)c(O)c1	ALR H2O2 inh 88
COc1ccccc1-c1cc(C(F)(F)F)nc(S(=O)(=O)CCCC(=O)NCc2ccc(F)cc2)n1	GC-A act 75
O=C(CSc1nc(O)cc(=O)n1-c1ccc(Cl)c(Cl)c1)Nc1ccc(Cl)cc1Cl	ALR H2O2 inh 98
CC1(C(=O)NC2CCc3ccccc32)CCN1CCc1ccccc1 (stereo not given)	none (no result: ALR H2O2 inh, HDAC3 inhib)
COC(=O)CSc1nc(C(C)C)nc2ccccc12	none
CCC(=O)Nc1cccc2cccnc12	none
COc1ccc(Br)cc1S(=O)(=O)NCc1ccccn1	none
O=C1c2c(O)cc(O)cc2O[C@H](c2ccc(O)c(O)c2)[C@H]1O	ALR H2O2 inh 99.2
CSCC[C@H](NC(=O)[C@H](Cc1ccccc1)n1c(=O)[nH]c2ccccc2c1=O)C(=O)N1CCC[C@H]1C(=O)O	GC-B act 83.3
Cc1cc(C)cc(N2C(=O)CC(Sc3ncn[nH]3)C2=O)c1 (stereo not given)	HDAC3 inhib 29.2
Cc1nnc(SCc2ccc(Cl)c(Cl)c2)s1	none
COc1cc(/C=N/Nc2nc3ccccc3[nH]c2=O)ccc1O	ALR H2O2 inh 99.1
CC(C)n1c(-c2ccco2)csc1=Nc1cccnc1	ALR H2O2 inh 92
COc1ccc(CCNc2oc(-c3ccco3)nc2C#N)cc1	none (no result: HDAC3 inhib)
COc1cccc(-c2csc(NNC(=O)c3cccs3)n2)c1	ALR H2O2 inh 96
O=C(NCc1ccco1)c1cc2cc(Br)ccc2o1	ALR H2O2 inh 97.9
CSc1ccccc1C(=O)NC(C)c1ccc(-n2ccnc2)cc1 (stereo not given)	none
Cc1ccc(NC(=O)C2(S(=O)(=O)c3ccc(Cl)cc3)CC2)cc1	none
COc1cccc(C(=O)NN2C(=S)N(c3ccccc3)C(=O)C2CC(N)=O)c1 (stereo not given)	none (no result: ALR H2O2 inh)
COc1ccccc1-c1cc(C(F)(F)F)nc(S(C)(=O)=O)n1	ALR H2O2 inh 91, GC-A act 77
CC1(c2ccc3ccccc3c2)NC(=O)N(CC(=O)N2CCCC(C(F)(F)F)C2)C1=O (stereo not given)	none
COC(=O)CSc1cnc2ccccc2n1	none
C[C@H]1CN([C@@H](C)CO)C(=O)c2cccc(NC(=O)Nc3ccc(C(F)(F)F)cc3)c2O[C@@H]1CN(C)S(=O)(=O)c1ccc(Cl)cc1	HDAC3 inhib 34
CCN1C/C(=C/c2ccc(OC)c(O)c2)C(=O)/C(=C/c2ccc(OC)c(O)c2)C1	ALR H2O2 inh 97.8
O=C(Nc1nc2c(s1)CCCC2)c1ccc(Br)s1	ALR H2O2 inh 98
Cn1c(CNc2nc3ccccc3n2C)nc2ccccc21	none
CC(=O)N(C)c1cccc(-c2ccc3nnc(C)n3n2)c1	none (no result: ALR H2O2 inh)
COc1ccccc1NC(=O)CSC1=NCCN1	ALR H2O2 inh 98.5
COc1ccc(CNC(=S)Nc2ccc3nc(N4CCOCC4)cc(C)c3c2)cc1	ALR H2O2 inh 98.8
CN1C(=O)C[C@@](C#N)(C(=O)NCc2ccc3c(c2)OCO3)[C@H]1c1ccccc1	none (no result: ALR H2O2 inh, HDAC3 inhib)
CCOc1cc(/C=N/Nc2nc(C)cc(=O)[nH]2)ccc1O	ALR H2O2 inh 95.8
O=C1NCCCC2c3c(cc(Br)c(O)c3Br)OC12N1CCOCC1 (stereo not given)	ALR H2O2 inh 94
Cc1cc(C)c(NS(=O)(=O)c2ccc3c(c2)oc(=O)n3C)c(C)c1	none (no result: ALR H2O2 inh, HDAC3 inhib)
O=C(NCc1ccccn1)C1CCN(S(=O)(=O)c2cc(Cl)ccc2Cl)CC1	none
COc1ccc(-c2csc(C3=C(O)CN(CCCN4CCCC4=O)C3=N)n2)cc1OC	ALR H2O2 inh 95.7
CCOC(=O)c1c(C)n(C(=O)c2ccco2)c(=O)n1C(=O)c1ccco1	ALR H2O2 inh 97, HDAC3 inhib inconclusive
COCCn1c(-c2ccccc2)csc1=Nc1cccnc1	none
O=S(=O)(NCC[C@@H]1CC[C@H](NS(=O)(=O)c2cccc(F)c2)[C@@H](CO)O1)c1cccc(F)c1	none (no result: ALR H2O2 inh, HDAC3 inhib)
CCN(CC)c1ccc2c(C)c(CO)c(=O)oc2c1	ALR H2O2 inh 99
CC1(Oc2ccccc2-c2ccno2)CCN(Cc2csc3ccccc23)C1 (stereo not given)	none (no result: ALR H2O2 inh, HDAC3 inhib)
CC(N=C1NS(=O)(=O)c2ccccc21)c1ccccc1 (stereo not given)	none
COc1cccc(-n2ccnc2SCC(=O)Nc2cc(C)on2)c1	ALR H2O2 inh 83
Cc1ccc(-n2c(SCC(=O)Nc3ccccc3-c3ccccc3)nnc2-c2ccccc2)cc1	none (no result: ALR H2O2 inh, HDAC3 inhib)
COc1cc(/C=N/NC(=O)CCn2nnc3ccccc32)ccc1O	ALR H2O2 inh 99
CCN(CC)c1ccc(NC(=O)COC(=O)COc2ccccc2[N+](=O)[O-])cc1	ALR H2O2 inh 99
Cc1cc(C)cc(N2C(=O)CSC2c2ccccn2)c1 (stereo not given)	ALR H2O2 inh 99
CCn1c(CNC(C)=O)nnc1SCC(=O)c1ccc(Br)cc1	ALR H2O2 inh 96.3
O=C(CSc1ncnc2ccccc12)Nc1cccc(S(=O)(=O)N2CCCC2)c1	ALR H2O2 inh 99
Cn1c(CSc2nc3ccccc3s2)n[nH]c1=S	ALR H2O2 inh 98
